MEKK3 PB1 HTS: raises or lowers MEK5 binding to the human MEKK3 PB1 domain | Q99759 | bead-based flow cytometry, Alexa488-MEK5 binding to MEKK3; actives lie on both sides; 0 = blocked by unlabeled MEK5, 100 = vehicle | binding response (% of control), % at 10 µM | 290,000 compounds, 1.4% hits | AID 1529;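 active means binding response more than 3 SD above or below the average of its plate-row segment, actives on both sides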;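 further: Alexa488 bead fluorescence after subtracting the streptavidin-only scavenger bead signal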
Target sequence (Q99759 whole entry, looked up, the tested form may be a part): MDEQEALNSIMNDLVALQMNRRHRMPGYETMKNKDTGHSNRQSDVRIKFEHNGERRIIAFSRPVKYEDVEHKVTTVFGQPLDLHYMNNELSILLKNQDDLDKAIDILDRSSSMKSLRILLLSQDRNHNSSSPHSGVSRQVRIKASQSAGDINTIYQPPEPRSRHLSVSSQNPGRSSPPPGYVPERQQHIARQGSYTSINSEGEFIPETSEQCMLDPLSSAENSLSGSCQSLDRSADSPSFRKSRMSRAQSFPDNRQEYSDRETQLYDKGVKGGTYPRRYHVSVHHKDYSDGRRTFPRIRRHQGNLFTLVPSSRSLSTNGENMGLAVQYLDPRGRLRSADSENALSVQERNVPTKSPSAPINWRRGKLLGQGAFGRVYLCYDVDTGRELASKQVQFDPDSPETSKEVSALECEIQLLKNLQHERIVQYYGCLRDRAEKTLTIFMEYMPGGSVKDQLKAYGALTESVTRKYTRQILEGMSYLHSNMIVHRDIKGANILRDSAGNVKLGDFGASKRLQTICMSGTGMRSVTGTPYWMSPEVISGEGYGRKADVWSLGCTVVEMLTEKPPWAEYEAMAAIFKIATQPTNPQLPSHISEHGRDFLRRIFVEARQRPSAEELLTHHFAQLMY
CHT PAM: human CHT allosteric activation. 310,000 compounds, 0.49% hits. CHT-expressing cells, membrane potential dye, choline EC20; hits give high values; LV-AA mutant CHT in HEK293 cells. AID 488977. B-score at 10 µM;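 active means initial fluorescence not abnormally high and integrated response B-score, plate-corrected, over 3 SD above library mean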
SUMO Mot1 rescue: blocks SUMOylation pathway, rescuing yeast Mot1-301 growth; S. cerevisiae Mot1-301 growth rescue, ATP luminescence, 38.5C; percent above DMSO median, 100 means doubled; growth rescue, % at 18.8 µM; 320,000 compounds, 1% hits; AID 2716;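 active means every valid replicate shows activation above 250% relative to neutral control wells; inactive means the rest, any valid replicate at or below 250%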;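 further: OY570 slx delta 5 strain wells were the positive control but not used for scaling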
CHT block: human CHT choline transport inhibition | B-score at 10 µM | Q9GZV3 | 310,000 compounds, 0.86% hits | CHT-expressing cells, membrane potential dye, choline response; hits give low values;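 active means B-score over 3 SD under the library average, and starting fluorescence ratio not unusually high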;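 further: choline stimulus applied at its EC90 after an EC20 pre-addition; B-score computed on integrated fluorescence ratio after choline addition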
MEKK2wt PB1 HTS: raises or lowers MEK5 binding to wildtype human MEKK2 PB1 domain. Q9Y2U5. 290,000 compounds, 1.1% hits. bead flow cytometry, Alexa488-MEK5 binding to MEKK2 WT; actives lie on both sides. binding response (% of control), % at 10 µM; in the data active means binding response below about 67% or above about 130%
MEKK2 mut-MEK5: signal of MEK5 binding to mutant human MEKK2 PB1 domain; bead flow cytometry, Alexa488-MEK5 binding to MEKK2 mutant; percent response, % at 10 µM; 290,000 compounds, 0.35% hits; in the data active means percent response above about 24%, passing the limit was not always enough
MEKK2wt confirm: raises or lowers MEK5 binding to wildtype human MEKK2, retest; 5,900 compounds, 2.4% hits; binding response (% of control), % at 10 µM; bead flow cytometry, Alexa488-MEK5 binding to MEKK2 WT; actives lie on both sides; shares compounds with MEKK3 PB1 HTS; in the data active means binding response below about 16% or above about 210%; inactive means in between
MEKK2mut confirm: signal of MEK5 binding to mutant human MEKK2, retest | shares compounds with MEKK3 PB1 HTS | percent response, % at 10 µM | bead flow cytometry, Alexa488-MEK5 binding to MEKK2 mutant | 5,900 compounds, 2% hits | AID 1893; in the data active means percent response mostly above about 71%, no sharp cut-off; inactive means mostly below about 38%;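 further: higher means compound restores mutant binding toward wildtype level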
MEKK3-MEK5 inh: confirmation of inhibitors of MEK5 binding to human MEKK3; AID 1894; bead flow cytometry, Alexa488-MEK5 binding to MEKK3; hits give low values; shares compounds with MEKK3 PB1 HTS; 5,900 compounds, 1.8% hits; binding response (% of control), % at 10 µM;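 active means binding response below 72% of control, or above a set upper limit, though filed actives all read lower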;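 further: 100% = DMSO only wells and 0% = binding blocked by excess unlabeled MEK5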
* = called active by the depositor; i = inactive; · = no result given; [ ] = another dose, or the depositor's remark. Only some compounds are listed: those with a hit (about 4.1% of all), similar ones and a draw of the others.

SMILES	MEKK3 PB1 HTS	CHT PAM	SUMO Mot1 rescue	CHT block	MEKK2wt PB1 HTS	MEKK2 mut-MEK5	MEKK2wt confirm	MEKK2mut confirm	MEKK3-MEK5 inh
CCC(=O)N(C)CCc1cc2c(c(OC)c1/C=N/Nc1ccc(C(=O)O)cc1)OCO2	132*	i	33	i	119	30	107	11	107
CCC(C)NC(=O)C(=O)NCc1ccncc1 (stereo not drawn)	81*[inhibitor]	i	5	i	86	-6	82	-15	93
COc1ccc(C(=O)COC(=O)Cn2cnc3ccccc3c2=O)c(OC)c1	·	i	37	i	·	·	·	·	·
O=C(Cc1cccs1)NCCSc1c(-c2ccc(Cl)cc2)[nH]c2ccccc12	1.0*[inhibitor]	i	1	i	2.0*[inhibitor]	-14	118	5	107
COc1ccccc1OCc1ccc(C(=O)NC(C)(C)C)o1	102	i	-14	i	101	3	·	·	·
CCOC(=O)c1sc2nc(CSc3ccccc3)nc(NCCN(C)C)c2c1C	110	i	1	i	176*	40	145	32	104
COC(=O)c1cc(C(=O)Nc2nnc(C3CC3)s2)cc([N+](=O)[O-])c1	105	i	-14	i	103	1	·	·	·
CN(C)CCCN(C(=O)c1ccco1)c1nc2c(F)cc(F)cc2s1	96	i	11	i	96	-10	·	·	·
CC1CCCCN1C(=O)C(=O)c1cn(CC(=O)N2CCCC2)c2ccccc12 (stereo not drawn)	1.0*[inhibitor]	i	-20	i	-3.0*[inhibitor]	-15	103	2	103
CCOC(=O)C1CCN(C(=O)c2cccc(NC(=O)C(CC)CC)c2)CC1	81*[inhibitor]	i	-3	i	81	-12	100	0	100
CSc1ccc(/C=N/NC(=O)c2cccc(O)c2)cc1	109	i	-6	i	103	14	·	·	·
O=C(CSc1nc(NS(=O)(=O)c2ccccc2)cc(=O)[nH]1)Nc1ccc(Cl)cc1	78	·	·	·	71	1	·	·	·
Cc1c(Cl)cnc(NC(=O)CSc2nncs2)c1Cl	144*	i	10	i	107	0	106	7	104
O=c1cc(-c2cccc([N+](=O)[O-])c2)[nH][nH]1	99	i	-9	i	99	-1	·	·	·
CCCN1CCN(CCCNC(=O)c2cc3c(=O)[nH]c4ccc(C)cc4c3s2)CC1	67*[inhibitor]	i	-21	i	75	-9	108	-4	101
COc1ccc(C(C(=O)NC2CCCC2)N(C(=O)c2ccoc2C)c2ccccc2)cc1 (stereo not drawn)	137*	i	-14	i	108	0	101	1	103
COc1ccc(C(N)=O)c(OCC(=O)Nc2cc(C)on2)c1	·	·	-4	·	·	·	·	·	·
C#CCOCCOCCOCCNc1nc(N2CCN(C(=O)[C@H](CCCCN)n3cc([C@@H](N)C(C)CC)nn3)CC2)nc(N2CCN(C(=O)[C@H](Cc3cc4ccccc4[nH]3)n3cc([C@@H](N)CC(C)C)nn3)CC2)n1 (stereo partly drawn)	111	i	-18	i	237*	93*	137	21	102
Cc1cccc(S(=O)(=O)c2c(N)n(-c3ccccc3)c3nc4ccccc4nc23)c1	138*	i	-1	i	105	0	97	-3	107
COc1cc(=O)[nH]c(SC(C)C(=O)Nc2cc(C)on2)n1 (stereo not drawn)	101	i	-9	i	96	-6	·	·	·
CN1CCN(C2=Cc3ccccc3Sc3cc(F)ccc32)CC1	97	i	3	i	136*	11	149	37	113
Cc1cc2ccccc2n1CCNC(=O)C(C)C	106	i	-3	i	93	0	·	·	·
CCC(=O)Nc1cccc(NC(=O)c2ccc(Br)cc2)c1	135*	i	350	i	107	1	94	-12	92
NC(=O)CSc1nnc(COc2ccccc2)n1Cc1ccco1	131*	i	-16	i	120	0	96	-3	97
COc1ccc(S(=O)(=O)N2CCC(C(=O)NCCc3ccc4c(c3)OCO4)CC2)cc1	48*[inhibitor]	i	3	i	56	-26	106	-1	102
SMILES	MEKK3 PB1 HTS	CHT PAM	SUMO Mot1 rescue	CHT block	MEKK2wt PB1 HTS	MEKK2 mut-MEK5	MEKK2wt confirm	MEKK2mut confirm	MEKK3-MEK5 inh
O=C(CCNC(=O)c1ccco1)Nc1ccc(N2CCOCC2)cc1	100	i	13	i	96	-4	·	·	·
CS/C(N)=N/N=C/c1cc(Br)cc(Br)c1O	129*	i	158	i	128	26	100	2	100
COc1ccc(-c2ccccc2)cc1NCc1ccc(OC)c(OC)c1	107	i	18	i	106	5	·	·	·
N#Cc1c(Nc2ccccc2)c(/C=N/NCCO)c[nH]c1=O	101	i	39	i	99	-2	·	·	·
Cc1ccc(S(=O)(=O)NC(CC(C)C)C(=O)Nc2nccs2)cc1 (stereo not drawn)	101	i	-19	i	104	9	·	·	·
O=C(CC1C(=O)NC2CCCCC2N1C(=O)c1ccc(F)cc1)Nc1ccccc1 (stereo not drawn)	96	i	15	i	97	-2	·	·	·
O=C(Nc1cccn(Cc2c(Cl)cccc2Cl)c1=O)C1CC1	110	i	19	i	100	-1	·	·	·
C[C@H](NC(=O)c1ccco1)C(=O)NCCc1ccc(S(N)(=O)=O)cc1	102	i	5	i	106	-7	·	·	·
COC(=O)CCCC1=CC2=CC(=O)C(C)(OC(=O)c3cccs3)C(=O)C2=CN1c1ccccc1 (stereo not drawn)	97	i	15	i	99	0	·	·	·
Cc1cccc(N2CCN(c3ccc(N4C(=O)CCCC4=O)cc3[N+](=O)[O-])CC2)c1C	101	i	3	i	98	-2	·	·	·
Cc1ccc(NC(=S)N/N=C/c2ccc([N+](=O)[O-])s2)cc1	85	i	120	i	62*[inhibitor]	-7	73	-14	94
CCCN(CC(=O)Nc1ccc(F)c(F)c1F)C(=O)c1ccc(N2CCCC2=O)cc1	·	·	-5	·	·	·	·	·	·
N=C1S/C(=C\c2ccccc2)C(=O)N1c1ccc(F)cc1	138*	i	-4	i	111	1	99	-5	97
